In the supplement of paper PMC6411743 one finds NP40-soluble protein abundance data, which are given here for 15 targets.

± gives the standard deviation of the averaged measurements. The full data set covers some 5,400 targets. This sample favours those with the largest changes.

Compound in the experiment: Nc1nc2c(ncn2[C@@H]2O[C@H](COP(=O)(O)OP(=O)(O)OP(=O)(O)O)[C@@H](O)[C@H]2O)c(=O)[nH]1 [guanosine triphosphate]
The experiment in a line: NP40-soluble protein abundance relative to vehicle (solubility fold change) (ratio); higher = more soluble protein in presence of GTP. In outline:
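Each value is a fold change relative to the detergent-processed vehicle, calculated per replicate from vsn-normalised intensities. Jurkat crude lysate received eight concentrations (0.1 to 10 mM) for 10 min at room temperature and 3 min at 37 °C, then was solubilised in 0.8% NP40 with benzonase (60 min, 4 °C). The ultracentrifuged supernatant was TMT-labelled and run by LC-MS/MS in three independent experiments.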

Sequence of UniProt Q15424 (Q15424 whole entry): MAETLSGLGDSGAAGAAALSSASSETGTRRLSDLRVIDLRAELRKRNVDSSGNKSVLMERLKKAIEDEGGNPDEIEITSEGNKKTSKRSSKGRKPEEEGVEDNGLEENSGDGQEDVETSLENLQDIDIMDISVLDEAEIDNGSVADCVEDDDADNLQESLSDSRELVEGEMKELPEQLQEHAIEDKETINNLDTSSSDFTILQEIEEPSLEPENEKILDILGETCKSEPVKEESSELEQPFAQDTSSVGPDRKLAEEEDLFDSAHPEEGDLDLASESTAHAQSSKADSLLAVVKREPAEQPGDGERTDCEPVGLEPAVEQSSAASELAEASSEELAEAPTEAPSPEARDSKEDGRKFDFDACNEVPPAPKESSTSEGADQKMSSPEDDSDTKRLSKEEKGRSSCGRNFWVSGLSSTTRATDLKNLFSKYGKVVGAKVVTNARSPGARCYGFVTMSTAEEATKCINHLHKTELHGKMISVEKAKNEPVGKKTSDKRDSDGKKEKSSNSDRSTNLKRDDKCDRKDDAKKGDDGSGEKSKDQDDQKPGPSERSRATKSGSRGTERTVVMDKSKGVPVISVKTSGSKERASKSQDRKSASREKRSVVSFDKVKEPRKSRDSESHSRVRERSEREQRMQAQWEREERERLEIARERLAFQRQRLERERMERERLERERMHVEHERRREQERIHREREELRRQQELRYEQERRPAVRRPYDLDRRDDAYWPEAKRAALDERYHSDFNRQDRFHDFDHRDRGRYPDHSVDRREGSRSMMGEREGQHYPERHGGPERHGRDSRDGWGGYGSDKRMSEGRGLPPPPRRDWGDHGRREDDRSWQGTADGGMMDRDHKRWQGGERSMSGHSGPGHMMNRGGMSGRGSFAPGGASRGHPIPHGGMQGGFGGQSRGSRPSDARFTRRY
Sequence of UniProt Q8NB16 (Q8NB16 whole entry): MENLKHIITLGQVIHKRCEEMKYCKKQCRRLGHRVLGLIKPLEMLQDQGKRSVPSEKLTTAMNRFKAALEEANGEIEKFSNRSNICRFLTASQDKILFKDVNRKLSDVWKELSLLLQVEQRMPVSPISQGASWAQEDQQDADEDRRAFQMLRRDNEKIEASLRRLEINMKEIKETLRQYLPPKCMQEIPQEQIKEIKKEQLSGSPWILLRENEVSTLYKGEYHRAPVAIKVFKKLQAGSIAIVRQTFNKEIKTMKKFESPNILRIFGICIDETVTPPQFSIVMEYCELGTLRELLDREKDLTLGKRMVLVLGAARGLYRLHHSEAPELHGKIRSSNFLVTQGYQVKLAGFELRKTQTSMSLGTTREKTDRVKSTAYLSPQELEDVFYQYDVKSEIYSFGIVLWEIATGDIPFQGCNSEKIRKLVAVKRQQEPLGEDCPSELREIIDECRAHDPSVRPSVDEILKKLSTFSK
Sequence of UniProt Q8WUF8 (Q8WUF8 whole entry): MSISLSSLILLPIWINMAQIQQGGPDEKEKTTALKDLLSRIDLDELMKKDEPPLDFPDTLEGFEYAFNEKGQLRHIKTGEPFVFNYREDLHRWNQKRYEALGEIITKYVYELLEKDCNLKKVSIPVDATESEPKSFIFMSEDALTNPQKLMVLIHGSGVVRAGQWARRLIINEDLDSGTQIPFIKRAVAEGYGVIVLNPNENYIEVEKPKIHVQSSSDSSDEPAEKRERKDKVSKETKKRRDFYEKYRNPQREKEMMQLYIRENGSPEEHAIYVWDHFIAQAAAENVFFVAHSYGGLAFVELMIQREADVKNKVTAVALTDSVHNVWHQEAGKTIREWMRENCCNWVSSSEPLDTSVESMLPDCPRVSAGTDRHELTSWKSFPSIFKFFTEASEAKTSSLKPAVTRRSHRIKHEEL
Sequence of UniProt Q04721 (Q04721 whole entry): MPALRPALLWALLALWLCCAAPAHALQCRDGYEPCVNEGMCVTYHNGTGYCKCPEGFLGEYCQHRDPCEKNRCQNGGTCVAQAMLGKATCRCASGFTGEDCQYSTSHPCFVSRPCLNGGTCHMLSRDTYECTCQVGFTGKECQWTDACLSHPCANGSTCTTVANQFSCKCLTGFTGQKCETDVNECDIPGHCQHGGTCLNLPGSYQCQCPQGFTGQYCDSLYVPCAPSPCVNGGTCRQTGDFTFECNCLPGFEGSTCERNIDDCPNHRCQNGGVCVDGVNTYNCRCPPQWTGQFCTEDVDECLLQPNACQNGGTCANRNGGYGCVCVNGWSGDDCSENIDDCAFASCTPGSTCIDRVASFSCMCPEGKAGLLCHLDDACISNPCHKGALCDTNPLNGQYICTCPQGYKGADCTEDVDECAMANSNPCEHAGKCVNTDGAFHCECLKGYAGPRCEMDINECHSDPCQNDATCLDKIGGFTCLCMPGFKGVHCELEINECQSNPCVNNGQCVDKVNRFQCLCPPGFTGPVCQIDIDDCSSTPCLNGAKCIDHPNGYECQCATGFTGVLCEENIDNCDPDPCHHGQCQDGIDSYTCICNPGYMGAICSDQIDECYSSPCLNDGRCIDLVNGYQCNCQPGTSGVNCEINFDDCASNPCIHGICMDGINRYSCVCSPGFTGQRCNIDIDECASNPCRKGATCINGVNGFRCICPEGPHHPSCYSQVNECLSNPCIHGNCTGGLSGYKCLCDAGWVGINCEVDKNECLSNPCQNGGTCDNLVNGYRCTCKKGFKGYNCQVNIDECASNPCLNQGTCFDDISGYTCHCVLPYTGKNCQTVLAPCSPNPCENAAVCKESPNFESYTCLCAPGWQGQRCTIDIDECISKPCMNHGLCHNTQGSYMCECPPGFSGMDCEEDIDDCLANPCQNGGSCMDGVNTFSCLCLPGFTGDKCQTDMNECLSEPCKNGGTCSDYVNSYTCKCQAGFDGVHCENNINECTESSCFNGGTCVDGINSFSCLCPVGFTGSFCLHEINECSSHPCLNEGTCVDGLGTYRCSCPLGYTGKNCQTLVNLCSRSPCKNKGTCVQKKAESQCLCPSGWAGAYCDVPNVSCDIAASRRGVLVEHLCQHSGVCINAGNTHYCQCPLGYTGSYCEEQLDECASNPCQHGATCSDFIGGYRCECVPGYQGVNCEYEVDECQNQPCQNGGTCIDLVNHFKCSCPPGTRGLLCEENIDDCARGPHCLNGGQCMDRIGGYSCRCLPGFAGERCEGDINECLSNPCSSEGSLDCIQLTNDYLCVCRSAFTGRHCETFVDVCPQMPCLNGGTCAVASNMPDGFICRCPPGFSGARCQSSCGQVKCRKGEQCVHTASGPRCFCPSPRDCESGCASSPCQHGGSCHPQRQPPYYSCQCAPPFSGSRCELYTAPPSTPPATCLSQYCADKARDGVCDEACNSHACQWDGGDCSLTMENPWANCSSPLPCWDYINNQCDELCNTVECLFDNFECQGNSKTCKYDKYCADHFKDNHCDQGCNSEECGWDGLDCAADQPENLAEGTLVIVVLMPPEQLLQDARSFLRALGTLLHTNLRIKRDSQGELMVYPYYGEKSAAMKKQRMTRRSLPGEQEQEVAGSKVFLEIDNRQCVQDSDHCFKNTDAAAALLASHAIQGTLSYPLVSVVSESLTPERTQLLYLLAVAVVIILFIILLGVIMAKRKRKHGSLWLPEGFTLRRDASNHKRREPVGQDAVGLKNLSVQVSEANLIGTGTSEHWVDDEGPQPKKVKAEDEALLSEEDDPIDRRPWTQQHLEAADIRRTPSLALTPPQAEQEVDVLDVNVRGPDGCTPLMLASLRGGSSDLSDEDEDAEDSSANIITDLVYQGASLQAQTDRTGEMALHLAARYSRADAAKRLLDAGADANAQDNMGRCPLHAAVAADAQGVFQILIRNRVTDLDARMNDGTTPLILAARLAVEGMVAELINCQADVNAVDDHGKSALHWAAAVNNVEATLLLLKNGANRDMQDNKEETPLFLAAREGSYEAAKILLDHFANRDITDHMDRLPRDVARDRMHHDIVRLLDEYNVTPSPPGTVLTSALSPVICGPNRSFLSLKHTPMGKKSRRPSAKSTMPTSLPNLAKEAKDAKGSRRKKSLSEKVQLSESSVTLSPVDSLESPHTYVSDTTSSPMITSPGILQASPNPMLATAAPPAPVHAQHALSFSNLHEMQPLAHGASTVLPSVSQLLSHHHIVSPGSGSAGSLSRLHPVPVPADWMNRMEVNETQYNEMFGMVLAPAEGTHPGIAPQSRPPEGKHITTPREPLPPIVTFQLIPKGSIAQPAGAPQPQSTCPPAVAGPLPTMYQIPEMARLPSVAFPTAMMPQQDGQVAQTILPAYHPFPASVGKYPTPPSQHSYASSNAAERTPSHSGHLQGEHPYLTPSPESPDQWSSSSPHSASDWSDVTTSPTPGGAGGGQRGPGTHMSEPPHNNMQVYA
Sequence of UniProt Q6UXH1 (Q6UXH1 whole entry): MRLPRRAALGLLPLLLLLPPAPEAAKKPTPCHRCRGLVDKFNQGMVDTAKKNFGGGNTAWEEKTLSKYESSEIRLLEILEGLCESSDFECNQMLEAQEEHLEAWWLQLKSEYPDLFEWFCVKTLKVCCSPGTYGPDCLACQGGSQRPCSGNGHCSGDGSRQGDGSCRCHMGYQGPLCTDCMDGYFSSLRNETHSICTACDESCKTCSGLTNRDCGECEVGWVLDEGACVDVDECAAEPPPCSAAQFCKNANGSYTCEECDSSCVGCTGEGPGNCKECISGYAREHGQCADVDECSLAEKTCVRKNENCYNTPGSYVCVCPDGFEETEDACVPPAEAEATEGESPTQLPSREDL
Sequence of UniProt Q86WQ0 (Q86WQ0 whole entry): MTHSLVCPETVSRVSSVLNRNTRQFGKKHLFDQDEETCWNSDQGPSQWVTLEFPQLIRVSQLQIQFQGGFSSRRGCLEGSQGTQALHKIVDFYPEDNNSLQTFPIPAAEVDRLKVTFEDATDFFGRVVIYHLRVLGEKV

Turning to DHX9 (UniProt Q08211), the NP40-soluble protein abundance runs as follows: (concentration: 0.1mM) 1.03 ± 0.088; (concentration: 0.5mM) 1.13 ± 0.16; (concentration: 1mM) 1.06 ± 0.17; (concentration: 2mM) 1.2 ± 0.26; (concentration: 4mM) 1.32 ± 0.28; (concentration: 6mM) 1.49 ± 0.37. The NP40-soluble protein abundance is, setting by setting: (concentration: 8mM) 1.52 ± 0.3; (concentration: 10mM) 1.64 ± 0.33.

Take UniProt Q14103-3|D6RF44|Q14103-4: the NP40-soluble protein abundance (concentration: 0.1mM) turned out to be 0.913 ± 0.097; the NP40-soluble protein abundance (concentration: 0.5mM) was 0.946 ± 0.094; the NP40-soluble protein abundance (concentration: 1mM) was determined as 0.943 ± 0.085; the NP40-soluble protein abundance (concentration: 2mM) is 0.894 ± 0.1; the NP40-soluble protein abundance (concentration: 4mM) amounted to 0.903 ± 0.1; the NP40-soluble protein abundance (concentration: 6mM) is 0.915 ± 0.084. Also, the NP40-soluble protein abundance came out at 0.947 ± 0.11 (concentration: 8mM) and 0.929 ± 0.11 (concentration: 10mM).

As to UniProt Q15424|Q15424-3|Q15424-4, the NP40-soluble protein abundance (concentration: 0.1mM) came out at 0.958 ± 0.048; the NP40-soluble protein abundance (concentration: 0.5mM) came out at 0.938 ± 0.052; the NP40-soluble protein abundance (concentration: 1mM) is 1.04 ± 0.039; the NP40-soluble protein abundance (concentration: 2mM) is 1.09 ± 0.081; the NP40-soluble protein abundance (concentration: 4mM) amounted to 1.19 ± 0.066; the NP40-soluble protein abundance (concentration: 6mM) amounted to 1.25 ± 0.041. Further, the NP40-soluble protein abundance came out at 1.38 ± 0.083 (concentration: 8mM) and 1.44 ± 0.083 (concentration: 10mM).

Regarding NOTCH2 (UniProt Q04721), the NP40-soluble protein abundance stood at 0.991 ± 0.023 (concentration: 0.1mM); 1.03 ± 0.042 (concentration: 0.5mM); 1.086 ± 0.0064 (concentration: 1mM); 1.12 ± 0.069 (concentration: 2mM); 0.967 ± 0.22 (concentration: 4mM); 1.08 ± 0.23 (concentration: 6mM). Further, the NP40-soluble protein abundance reads like this: (concentration: 8mM) 1.08 ± 0.028; (concentration: 10mM) 1.06 ± 0.08.

“UniProt Q6UXH1|Q6UXH1-4|Q6UXH1-5|Q6UXH1-6”: the NP40-soluble protein abundance turned out to be 0.968 ± 0.018 (concentration: 0.1mM); 0.941 ± 0.046 (concentration: 0.5mM); 1.03 ± 0.09 (concentration: 1mM); 0.959 ± 0.093 (concentration: 2mM); 0.935 ± 0.096 (concentration: 4mM); 0.959 ± 0.12 (concentration: 6mM). Besides, the NP40-soluble protein abundance is 0.95 ± 0.061 (concentration: 8mM) and 0.956 ± 0.088 (concentration: 10mM).

For UniProt Q13303-2, the NP40-soluble protein abundance (concentration: 0.1mM) stood at 1.05 ± 0.045; the NP40-soluble protein abundance (concentration: 0.5mM) came to 1.06 ± 0.11; the NP40-soluble protein abundance (concentration: 1mM) is 0.954 ± 0.086; the NP40-soluble protein abundance (concentration: 2mM) came out at 1 ± 0.14; the NP40-soluble protein abundance (concentration: 4mM) was 0.984 ± 0.11; the NP40-soluble protein abundance (concentration: 6mM) was 0.973 ± 0.14. Further, the NP40-soluble protein abundance stood at 0.898 ± 0.024 (concentration: 8mM) and 0.904 ± 0.043 (concentration: 10mM).

As to UniProt Q8IXB1|Q8IXB1-2, the NP40-soluble protein abundance runs as follows: (concentration: 0.1mM) 1.17 ± 0.21; (concentration: 0.5mM) 1.06 ± 0.11; (concentration: 1mM) 1.08 ± 0.1; (concentration: 2mM) 1.17 ± 0.15; (concentration: 4mM) 1.1 ± 0.11; (concentration: 6mM) 1.11 ± 0.16. In addition, the NP40-soluble protein abundance is, setting by setting: (concentration: 8mM) 1.1 ± 0.11; (concentration: 10mM) 1.06 ± 0.084.

As to MLKL (UniProt Q8NB16), the NP40-soluble protein abundance was found to be 0.98 ± 0.044 (concentration: 0.1mM); 0.962 ± 0.052 (concentration: 0.5mM); 0.896 ± 0.062 (concentration: 1mM); 0.908 ± 0.035 (concentration: 2mM); 0.873 ± 0.047 (concentration: 4mM); 0.874 ± 0.032 (concentration: 6mM). The NP40-soluble protein abundance (concentration: 8mM) was determined as 0.868 ± 0.045 and the NP40-soluble protein abundance (concentration: 10mM) was determined as 0.837 ± 0.024.

For the target UniProt Q8WUQ7|Q8WUQ7-2, the NP40-soluble protein abundance (concentration: 0.1mM) was 0.975 ± 0.11; the NP40-soluble protein abundance (concentration: 0.5mM) worked out at 1.02 ± 0.12; the NP40-soluble protein abundance (concentration: 1mM) stood at 0.967 ± 0.13; the NP40-soluble protein abundance (concentration: 2mM) amounted to 1.02 ± 0.14; the NP40-soluble protein abundance (concentration: 4mM) amounted to 1.09 ± 0.13; the NP40-soluble protein abundance (concentration: 6mM) is 1.12 ± 0.095. The NP40-soluble protein abundance by setting is: (concentration: 8mM) 1.12 ± 0.03; (concentration: 10mM) 1.19 ± 0.11.

UniProt Q86V81: the NP40-soluble protein abundance (concentration: 0.1mM) was 0.939 ± 0.019; the NP40-soluble protein abundance (concentration: 0.5mM) is 0.943 ± 0.079; the NP40-soluble protein abundance (concentration: 1mM) turned out to be 1.12 ± 0.036; the NP40-soluble protein abundance (concentration: 2mM) was 1.25 ± 0.097; the NP40-soluble protein abundance (concentration: 4mM) is 1.5 ± 0.047; the NP40-soluble protein abundance (concentration: 6mM) is 1.73 ± 0.054. Also, the NP40-soluble protein abundance is, setting by setting: (concentration: 8mM) 1.95 ± 0.1; (concentration: 10mM) 2.52 ± 0.13.

Consider “Q5VWV2|Q8TEW0|Q8TEW0-11|Q8TEW0-2|Q8TEW0-4|Q8TEW0-5|Q8TEW0-8 (UniProt Q8TEW0)”, for which the NP40-soluble protein abundance is, setting by setting: (concentration: 0.1mM) 1.02 ± 0.11; (concentration: 0.5mM) 1.02 ± 0.084; (concentration: 1mM) 1.05 ± 0.098; (concentration: 2mM) 1.07 ± 0.089; (concentration: 4mM) 1.17 ± 0.14; (concentration: 6mM) 1.15 ± 0.14. In addition, the NP40-soluble protein abundance (concentration: 8mM) amounted to 1.2 ± 0.14 and the NP40-soluble protein abundance (concentration: 10mM) was determined as 1.19 ± 0.1.

As for UniProt Q8WUF8|Q8WUF8-3, the NP40-soluble protein abundance was 1.03 ± 0.14 (concentration: 0.1mM); 1.03 ± 0.051 (concentration: 0.5mM); 0.978 ± 0.14 (concentration: 1mM); 1 ± 0.044 (concentration: 2mM); 0.966 ± 0.028 (concentration: 4mM); 1.01 ± 0.014 (concentration: 6mM). Also, the NP40-soluble protein abundance is 0.959 ± 0.021 (concentration: 8mM) and 0.99 ± 0.023 (concentration: 10mM).

With UniProt Q00653|Q00653-4, the NP40-soluble protein abundance reads like this: (concentration: 0.1mM) 0.995 ± 0.032; (concentration: 0.5mM) 0.997 ± 0.021; (concentration: 1mM) 0.959 ± 0.013; (concentration: 2mM) 0.955 ± 0.037; (concentration: 4mM) 0.96 ± 0.048; (concentration: 6mM) 0.931 ± 0.016. The NP40-soluble protein abundance (concentration: 8mM) is 0.966 ± 0.04 and the NP40-soluble protein abundance (concentration: 10mM) is 0.94 ± 0.045.

As to UniProt Q7Z2T5, the NP40-soluble protein abundance worked out at 1.05 ± 0.05 (concentration: 0.1mM); 1.09 ± 0.014 (concentration: 0.5mM); 1.08 ± 0.035 (concentration: 1mM); 1.21 ± 0.059 (concentration: 2mM); 1.32 ± 0.072 (concentration: 4mM); 1.42 ± 0.08 (concentration: 6mM). Also, the NP40-soluble protein abundance was determined as 1.44 ± 0.059 (concentration: 8mM) and 1.57 ± 0.024 (concentration: 10mM).

For the target UniProt Q86WQ0|Q86WQ0-2, the NP40-soluble protein abundance (concentration: 0.1mM) was determined as 0.973 ± 0.06; the NP40-soluble protein abundance (concentration: 0.5mM) stood at 0.939 ± 0.017; the NP40-soluble protein abundance (concentration: 1mM) amounted to 0.882 ± 0.094; the NP40-soluble protein abundance (concentration: 2mM) stood at 0.9 ± 0.082; the NP40-soluble protein abundance (concentration: 4mM) amounted to 0.884 ± 0.14; the NP40-soluble protein abundance (concentration: 6mM) worked out at 0.897 ± 0.096. For the same target, the NP40-soluble protein abundance reads like this: (concentration: 8mM) 0.849 ± 0.13; (concentration: 10mM) 0.862 ± 0.099.
